According to the supplement of paper PMC11732987, “Enantioselective OTUD7B fragment discovery through chemoproteomics screening and high-throughput optimisation” (Communications Chemistry, 2025):

What was measured:
Test in all cases: log2 ratio of Biotin-Ahx-Ub-VS probe labelling (fragment/DMSO); higher = less target engagement (more negative = stronger competition), active = hit call of the paper (q ≤ 0.05, log2 ratio ≤ -1)
Conditions in all cases: compound concentration: 200 uM; treatment time: 3 h
OTUD6B = biological target: T1, OTUD6B (UniProt Q8N6M0)
T1 sequence (whole entry): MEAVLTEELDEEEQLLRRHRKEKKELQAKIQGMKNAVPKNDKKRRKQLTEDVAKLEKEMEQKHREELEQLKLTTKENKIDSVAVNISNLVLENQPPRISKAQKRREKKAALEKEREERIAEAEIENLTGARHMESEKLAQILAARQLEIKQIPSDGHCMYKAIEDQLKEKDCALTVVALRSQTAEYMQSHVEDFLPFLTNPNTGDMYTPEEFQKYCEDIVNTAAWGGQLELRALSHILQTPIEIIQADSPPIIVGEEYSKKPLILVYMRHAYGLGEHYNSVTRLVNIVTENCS
How it was run: (§1)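 Using Biotin-Ahx-Ub-VS at 0.5 µM final for 1 h, DUBs were labelled in HEK293T lysate (495 µg per sample) that had first been treated in triplicate with fragment at 200 µM or vehicle for 3 h. NeutrAvidin enrichment, LysC and trypsin digestion and diaPASEF LC-MS/MS followed. Spectronaut label-free quantities were global-median-normalised. Values are average log2 fragment/vehicle ratios by unpaired t-test, using proteins with ≥2 unique peptides.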

OTUD7B = biological target: T2, OTUD7B (UniProt Q6GQQ9)
T2 sequence (whole entry): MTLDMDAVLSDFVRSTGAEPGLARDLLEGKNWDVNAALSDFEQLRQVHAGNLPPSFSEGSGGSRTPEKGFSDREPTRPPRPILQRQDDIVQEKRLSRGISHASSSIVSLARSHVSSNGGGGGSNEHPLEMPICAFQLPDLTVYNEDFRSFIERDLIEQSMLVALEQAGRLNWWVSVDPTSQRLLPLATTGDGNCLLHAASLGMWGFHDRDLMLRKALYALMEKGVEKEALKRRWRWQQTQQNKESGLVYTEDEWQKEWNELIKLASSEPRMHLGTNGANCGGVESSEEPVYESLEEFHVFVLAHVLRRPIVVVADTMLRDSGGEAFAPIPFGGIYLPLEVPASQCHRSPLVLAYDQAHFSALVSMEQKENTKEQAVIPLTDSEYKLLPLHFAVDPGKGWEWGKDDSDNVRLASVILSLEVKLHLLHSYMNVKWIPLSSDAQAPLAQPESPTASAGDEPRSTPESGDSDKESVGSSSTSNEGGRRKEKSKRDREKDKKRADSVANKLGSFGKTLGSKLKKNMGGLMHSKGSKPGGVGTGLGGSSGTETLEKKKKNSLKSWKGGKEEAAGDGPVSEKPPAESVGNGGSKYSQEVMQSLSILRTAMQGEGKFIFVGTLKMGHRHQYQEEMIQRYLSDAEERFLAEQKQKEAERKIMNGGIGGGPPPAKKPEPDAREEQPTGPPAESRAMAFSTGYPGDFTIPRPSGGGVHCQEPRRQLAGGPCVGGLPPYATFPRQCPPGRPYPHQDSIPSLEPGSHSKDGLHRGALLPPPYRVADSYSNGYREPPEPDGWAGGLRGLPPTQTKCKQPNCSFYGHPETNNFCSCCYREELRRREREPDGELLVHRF
How it was run: as §1

PRPF8 = PRPF8 (UniProt Q6P2Q9)
How it was run: as §1

PSMD7 = biological target: T3, PSMD7 (UniProt P51665)
T3 sequence (whole entry): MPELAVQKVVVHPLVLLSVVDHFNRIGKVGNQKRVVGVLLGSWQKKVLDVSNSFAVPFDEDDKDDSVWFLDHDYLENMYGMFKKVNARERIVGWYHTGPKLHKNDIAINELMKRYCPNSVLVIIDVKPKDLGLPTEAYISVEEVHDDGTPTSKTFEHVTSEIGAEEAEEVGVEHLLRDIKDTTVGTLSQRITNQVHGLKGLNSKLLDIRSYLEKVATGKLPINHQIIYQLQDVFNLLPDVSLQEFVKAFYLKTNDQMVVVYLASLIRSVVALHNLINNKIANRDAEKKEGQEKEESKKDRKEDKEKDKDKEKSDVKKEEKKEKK
How it was run: as §1

UCHL1 = UCHL1 (UniProt P09936)
How it was run: as §1

UCHL3 = biological target: T4, UCHL3 (UniProt P15374)
T4 sequence (whole entry): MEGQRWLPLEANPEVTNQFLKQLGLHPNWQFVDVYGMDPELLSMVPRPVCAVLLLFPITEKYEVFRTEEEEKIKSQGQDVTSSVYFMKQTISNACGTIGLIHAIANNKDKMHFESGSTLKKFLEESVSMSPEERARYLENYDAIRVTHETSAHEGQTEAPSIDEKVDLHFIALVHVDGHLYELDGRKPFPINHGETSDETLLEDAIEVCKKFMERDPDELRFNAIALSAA
How it was run: as §1

UCHL5 = biological target: T5, UCHL5 (UniProt Q9Y5K5)
T5 sequence (whole entry): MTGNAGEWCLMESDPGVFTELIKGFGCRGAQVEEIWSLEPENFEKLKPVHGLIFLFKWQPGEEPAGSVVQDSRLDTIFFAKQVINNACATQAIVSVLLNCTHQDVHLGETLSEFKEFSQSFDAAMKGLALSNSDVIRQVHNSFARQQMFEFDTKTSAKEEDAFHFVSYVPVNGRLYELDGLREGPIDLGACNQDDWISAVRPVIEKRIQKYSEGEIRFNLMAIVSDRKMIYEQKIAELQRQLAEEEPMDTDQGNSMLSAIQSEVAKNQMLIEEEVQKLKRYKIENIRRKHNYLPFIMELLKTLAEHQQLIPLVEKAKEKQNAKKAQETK
How it was run: as §1

USP10 = USP10 (UniProt Q14694)
How it was run: as §1

USP15 = biological target: T6, USP15 (UniProt Q9Y4E8)
T6 sequence (whole entry): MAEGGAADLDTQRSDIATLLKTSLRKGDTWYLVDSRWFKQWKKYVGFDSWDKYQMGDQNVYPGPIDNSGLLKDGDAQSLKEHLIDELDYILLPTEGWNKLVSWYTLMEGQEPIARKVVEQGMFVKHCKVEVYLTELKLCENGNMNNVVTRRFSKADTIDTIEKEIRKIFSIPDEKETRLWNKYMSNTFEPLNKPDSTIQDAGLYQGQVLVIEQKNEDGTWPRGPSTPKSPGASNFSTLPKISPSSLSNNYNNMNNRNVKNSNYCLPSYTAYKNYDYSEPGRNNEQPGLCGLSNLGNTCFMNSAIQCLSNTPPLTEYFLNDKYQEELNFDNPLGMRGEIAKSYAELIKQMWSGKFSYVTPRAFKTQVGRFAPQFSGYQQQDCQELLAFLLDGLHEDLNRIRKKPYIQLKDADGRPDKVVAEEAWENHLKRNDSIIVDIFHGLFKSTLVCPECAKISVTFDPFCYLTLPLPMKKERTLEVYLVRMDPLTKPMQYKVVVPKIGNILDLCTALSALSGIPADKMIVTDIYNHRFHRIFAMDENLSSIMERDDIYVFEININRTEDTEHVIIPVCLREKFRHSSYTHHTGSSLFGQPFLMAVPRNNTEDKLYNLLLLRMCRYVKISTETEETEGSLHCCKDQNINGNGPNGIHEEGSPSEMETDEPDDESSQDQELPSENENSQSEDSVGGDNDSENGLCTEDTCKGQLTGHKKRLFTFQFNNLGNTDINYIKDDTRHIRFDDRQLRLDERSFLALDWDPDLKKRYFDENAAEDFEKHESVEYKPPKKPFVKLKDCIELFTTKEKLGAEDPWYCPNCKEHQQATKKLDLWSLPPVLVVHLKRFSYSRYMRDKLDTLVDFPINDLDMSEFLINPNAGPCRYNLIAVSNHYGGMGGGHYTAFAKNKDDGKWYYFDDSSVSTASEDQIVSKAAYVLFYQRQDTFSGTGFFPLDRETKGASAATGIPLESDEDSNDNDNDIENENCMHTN
How it was run: as §1

USP16 = USP16 (UniProt Q9Y5T5)
How it was run: as §1

Measured: log2 ratio of Biotin-Ahx-Ub-VS probe labelling

Sequence of USP16 (Q9Y5T5 whole entry, looked up): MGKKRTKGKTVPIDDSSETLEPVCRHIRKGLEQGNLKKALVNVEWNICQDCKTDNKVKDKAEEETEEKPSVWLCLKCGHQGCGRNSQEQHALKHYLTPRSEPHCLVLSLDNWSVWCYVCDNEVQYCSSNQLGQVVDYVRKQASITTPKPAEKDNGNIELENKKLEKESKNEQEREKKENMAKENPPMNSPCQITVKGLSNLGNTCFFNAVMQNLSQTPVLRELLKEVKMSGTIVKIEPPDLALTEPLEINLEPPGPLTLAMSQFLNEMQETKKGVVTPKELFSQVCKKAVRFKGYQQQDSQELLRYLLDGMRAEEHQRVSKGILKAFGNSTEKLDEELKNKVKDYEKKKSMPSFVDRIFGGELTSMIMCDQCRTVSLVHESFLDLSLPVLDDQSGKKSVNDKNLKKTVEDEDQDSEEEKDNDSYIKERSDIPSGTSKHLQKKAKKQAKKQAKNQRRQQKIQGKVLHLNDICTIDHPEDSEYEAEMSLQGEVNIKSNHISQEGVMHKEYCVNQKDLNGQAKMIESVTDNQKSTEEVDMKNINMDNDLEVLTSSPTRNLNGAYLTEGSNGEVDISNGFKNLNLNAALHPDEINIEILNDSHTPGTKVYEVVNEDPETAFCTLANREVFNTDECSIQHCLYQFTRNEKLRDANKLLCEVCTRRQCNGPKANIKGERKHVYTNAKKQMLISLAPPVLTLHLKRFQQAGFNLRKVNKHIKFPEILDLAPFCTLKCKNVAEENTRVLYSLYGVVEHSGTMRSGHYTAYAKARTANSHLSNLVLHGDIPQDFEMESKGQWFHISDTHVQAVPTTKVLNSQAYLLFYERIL
Sequence of USP10 (Q14694 whole entry): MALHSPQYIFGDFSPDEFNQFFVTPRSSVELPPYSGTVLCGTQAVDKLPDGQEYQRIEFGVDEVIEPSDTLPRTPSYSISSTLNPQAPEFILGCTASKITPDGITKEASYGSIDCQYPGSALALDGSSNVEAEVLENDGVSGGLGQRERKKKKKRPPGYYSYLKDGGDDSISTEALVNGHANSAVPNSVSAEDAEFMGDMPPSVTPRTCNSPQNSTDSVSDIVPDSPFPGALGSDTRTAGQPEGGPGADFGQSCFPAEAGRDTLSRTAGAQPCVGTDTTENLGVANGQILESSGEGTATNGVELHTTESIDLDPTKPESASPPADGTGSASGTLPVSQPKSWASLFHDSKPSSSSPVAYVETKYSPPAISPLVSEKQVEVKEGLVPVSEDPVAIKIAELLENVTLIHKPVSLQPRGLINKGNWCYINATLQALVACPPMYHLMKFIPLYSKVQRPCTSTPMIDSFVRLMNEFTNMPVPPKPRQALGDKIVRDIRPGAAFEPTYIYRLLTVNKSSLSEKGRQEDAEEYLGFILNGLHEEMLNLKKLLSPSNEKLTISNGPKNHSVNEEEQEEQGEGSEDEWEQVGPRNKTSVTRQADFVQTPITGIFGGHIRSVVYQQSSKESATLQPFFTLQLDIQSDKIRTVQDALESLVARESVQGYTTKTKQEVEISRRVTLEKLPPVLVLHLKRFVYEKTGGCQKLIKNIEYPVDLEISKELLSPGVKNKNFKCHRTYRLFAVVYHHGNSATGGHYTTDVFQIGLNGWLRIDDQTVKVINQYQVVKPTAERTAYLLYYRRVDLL
Sequence of UCHL1 (P09936 whole entry, looked up): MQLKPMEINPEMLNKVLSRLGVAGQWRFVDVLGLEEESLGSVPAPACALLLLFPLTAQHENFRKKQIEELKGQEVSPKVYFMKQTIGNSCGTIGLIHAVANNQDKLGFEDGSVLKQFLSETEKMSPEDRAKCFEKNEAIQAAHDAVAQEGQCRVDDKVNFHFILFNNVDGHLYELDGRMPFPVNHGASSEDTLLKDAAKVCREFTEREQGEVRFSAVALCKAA

Cc1conc1C1CN(C(=O)CCl)C1
active: OTUD7B -1.6 | UCHL1 -2.04 | USP15 -1.15
inactive: OTUD6B -0.688 | PRPF8 -0.125 | PSMD7 -0.499 | UCHL3 -0.637 | UCHL5 -0.912 | USP10 -0.254 | USP16 -0.0913
